Assay results as given in PubChem BioAssay AID2288 (National Center for Advancing Translational Sciences (NCATS), 2010).
Hit rate of the full screen: of about 340,000 compounds, fewer than 10 were called active. Roughly 2% stayed inconclusive and do not appear here. Calls follow the shape of the dose curve; as a rule, active = well fitted curve in the direction sought with a large enough effect; inconclusive = small, poorly fitted or top-dose-only effect, or another doubt; inactive = no such curve, though single readings can be large or run the other way. Not all results are given here.

Experiment: qHTS Assay for Modulators of miRNAs and/orActivators of miR-21;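 also: % of control where 0% means no effect; miR-21 action dims this reporter so a rising signal means less miR-21 action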
Settings: HeLa miR-21 FLuc reporter, luciferase, 48 h; series mostly up to 38.3 µM; activity change, positive = activation: at the top concentration
Excerpt: MLSCN Grant: 1 R21 NS059478-01 Assay Provider: Qihong Huang, The Wistar Institute NCGC Assay Overview: MicroRNAs (miRNAs) are endogenously encoded small (~20-25 nucleotides), nonprotein-coding RNAs that are involved in post-transcriptional repression of target messenger RNAs (mRNAs) (Le and Hannon, 2004). Estimated to be involved in the regulation of 30% of all protein-coding mRNAs (Filipowicz et al., 2008), miRNAs play a significant role in many biological processes including cellular differentiation and tissue development (Ghildiyal and Zamore, 2009).
NCGC Assay Protocol Summary: Reagents: HeLa cells stably expressing firefly luciferase (FLuc) under the control of a CMV promoter (upstream) and a miR-21 binding sequence directly downstream of the gene. These cells endogenously express miR-21. Control compounds used were compound C3 (provided by collaborator), N6-phenyladenosine (MP Biomedicals, 0215379625), and DMSO. Assay Summary: 6uL of HeLa miR-21-FLuc cells in assay buffer (DMEM, Invitrogen #21063-029; 10% FBS, HyClone #SH30071.03) were dispensed at 2000cells/well (3.3 x 10^5 cells/mL) into Greiner solid-white TC-treated 1536-well plates using a Multidrop Combi (Thermo Fisher Scientific). Plates were incubated for one hour at 37 degree Celsius, 95% humidity, 5% CO2. These assay plates were then treated with 23nL of compound or DMSO using a Kalypsys pin tool, which allows for delivery of a 24-point titration of each compound to the assay plate, with a final compound concentration ranging from approximately 40uM to 5pM. Assay plates were then incubated for 48 hours. After incubation, plates were allowed to come to RT for one hour prior to delivery of 3uL of 3X luciferase detection reagent. After a 15 minute incubation to allow for cell lysis, luciferase activity was measured using a ViewLux CCD imager (PerkinElmer), with an average exposure time of 2-12 seconds. Keywords: NIH Roadmap, MLPCN, MLSMR, qHTS, miR-21, microRNA, firefly luciferase, FLuc.

Activity change, positive = activation, inactive:
CCOc1ccc(CCNC(=O)c2ccc3c(c2)sc2nc(-c4ccc(F)cc4)cn23)cc1OCC 1.62%, Cc1cc(NC(=O)c2ccc(-c3ccc(Cl)cc3)o2)cc(-c2nc3ncccc3o2)c1O 2.05%, O=C(CSc1oc(-c2ccco2)nc1S(=O)(=O)c1ccccc1)c1ccc(Cl)cc1 8.21%, COc1cccc(CNC(=O)Cc2csc3nc(-c4ccccc4)cn23)c1 -0.468%, Cc1ccc(NC(=O)c2ccc(CN3CC(=O)N4CCCCC4C3=O)cc2)c(Cl)c1 (stereo not given) 1.68%, O=C(Cn1ncn2nc(-c3cccs3)cc2c1=O)NCc1cccc(Br)c1 -2.62%, Cc1ccc(C)c(OCC(=O)Nc2sc3c(c2C#N)CCCC3)c1C -1.24%, COc1cccc(N2CCN(S(=O)(=O)c3cc(Br)cc4c3N(C(=O)C3CC3)CC4)CC2)c1 -0.588%, CCNS(=O)(=O)c1cc(-c2nnc(Nc3cccc(C(F)(F)F)c3)c3ccccc23)ccc1C -0.871%, Cc1nn(-c2ccc(N3CCCCC3)nn2)c(C)c1CCC(=O)NCc1ccccc1F 18.3%, CCOc1ccc(N(CC)C(=O)c2cc3c(=O)oc4ccccc4c3s2)cc1 -10.1%, CCCN(CCC)S(=O)(=O)c1ccc(C(=O)Nc2sc3c(c2C(=O)OC)CCN(CC)C3)cc1 22.1%, COC(=O)c1ccccc1NC(=O)c1cc(-c2ccccc2O)no1 5.97%, COC(=O)CC1Oc2ccccc2-n2cc(-c3ccccc3)nc21 (stereo not given) 12.2%, CCc1cc2c(cc3c(=O)n(CC(=O)N4CCN(c5cc(Cl)ccc5C)CC4)ncn32)s1 0.215%, CCOC(=O)c1ccc(NC(=O)Cn2cc(S(=O)(=O)Cc3ccccc3F)c3ccccc32)cc1 -1.64%, CCOC(=O)c1cnc2c(C)cc(C)cc2c1Nc1ccc(N2CCOCC2)cc1 -4.37%, Cc1cccc(CNC(=O)c2cnc3sc(N4CCCCC4)nn3c2=O)c1 -1.19%, Cc1nn(-c2ccc(N3CCCCC3)nn2)c(C)c1CCC(=O)NCc1ccc(F)cc1 -12.7%, Cc1cccc(-n2ccnc2SCC(=O)Nc2cccc3ccccc23)c1C 5.86%, CCOc1ccc(C(=O)c2cn(Cc3ccccc3OC)c3ccc(F)cc3c2=O)cc1 1.46%, CCOC(=O)c1cccc(NC(=O)c2cc(CN3CCCC3)on2)c1 -64%, O=C(Nc1ccc2nc(SCCOc3ccccc3Cl)sc2c1)c1ccco1 9%, Cc1ccc2c(=O)cc(C(=O)Nc3sc4c(c3C(=O)NCc3cccnc3)CCCC4)oc2c1 1.15%, Cc1ccc(CN2C(=O)SC(Nc3ccccc3)C2=O)cc1 (stereo not given) 2.92%, O=C(CCS(=O)(=O)c1cc(Br)cc2c1N(C(=O)C1CC1)CC2)Nc1ccc(C(F)(F)F)cc1 -1.46%, O=S(=O)(c1ccc(C2CCCCC2)cc1)N1CCN(c2ccc(Cl)c(Cl)c2)CC1 -2.63%, O=C(NCCC1=CCCCC1)c1ccc2c(c1)N(Cc1ccccc1F)C(=O)c1ccccc1S2(=O)=O 5.95%, CN(C)S(=O)(=O)c1ccc(C(=O)N(Cc2cccnc2)c2nc3c(F)cc(F)cc3s2)cc1 -11.5%, CCNC(=O)Cn1nc(C)n2c(cc3c(OC)cccc32)c1=O -0.737%, CCn1cc(C(=O)N2CCN(c3cc(C)ccc3C)CC2)c(=O)c2cc(S(=O)(=O)N(C)C3CCCCC3)ccc21 0.0352%, CCC(=O)N1CCc2cc(CNC(=O)Nc3ccccc3Cl)ccc21 -28.9%, Cc1cc(C)c(NC(=O)c2cc3sc(Cl)cc3n2C)c(C)c1 0.326%, COc1ccc(C(F)(F)F)cc1NC(=O)c1sc2nc(-c3cccs3)ccc2c1N -11.7%, Cc1cc2n(n1)C(c1cc(C(C)(C)C)c(O)cc1O)Nc1ccccc1-2 (stereo not given) 10.5%, CCc1ccc(C2C(C(=O)Nc3ccccc3)=C(C)Nc3c(C(=O)Nc4ccc(C)cc4)cnn32)cc1 (stereo not given) 18.4%, Cc1ccc(C)c(N2C(=O)N(Cc3c(F)cccc3Cl)c3ccccc3S2(=O)=O)c1 19.2%, Clc1cccc(-n2ncc3c(NCCc4ccccc4)ncnc32)c1 -34%, CCOc1ccc(N2CC(C)Cn3c2nc2c3c(=O)n(Cc3c(F)cccc3Cl)c(=O)n2C)cc1 (stereo not given) -3.48%, CCc1cc2c(cc3c(=O)n(CC(=O)N4CCN(c5cc(Cl)ccc5C)CC4)nc(CC)n32)s1 -0.281%, COc1ccc(-n2ccnc(NCCc3ccc(Cl)cc3)c2=O)cc1OC 24.5%, O=C1CCCc2cc(S(=O)(=O)N3CCCC(C(=O)NCc4ccccc4)C3)ccc2N1 (stereo not given) 7.69%, CCOC(=O)c1c(NC(=O)c2cc(CC)on2)sc(C(C)=O)c1C -1.99%, CCOc1ccc(N(CC)C(=O)C2CCN(S(=O)(=O)c3cccc4nonc34)CC2)cc1 0.642%, COc1ccccc1C1C(C(=O)N2CCCCC2)=C(C)Nc2nc3ccccc3n21 (stereo not given) 0.0662%, O=C(Nc1c(-c2ccc(F)cc2)nc2ccccn12)c1cccc(F)c1 -1.07%, O=C(CCn1c(=O)c2sccc2n(Cc2ccc(F)cc2)c1=O)NCc1ccc2c(c1)OCO2 0.239%, COc1cc(OC)cc(-c2nc3nc(C)c(CCC(=O)Nc4ccccc4)c(C)n3n2)c1 -4.08%, Cc1ccccc1-c1nc2scc(CCNC(=O)C(=O)Nc3ccc(F)cc3F)n2n1 0.0996%, Cc1cccc2nc(-c3ccc(Cl)s3)c(Nc3ccc4c(c3)OCCO4)n12 -42.6%, O=C(Cn1c(=O)n(Cc2ccccc2)c(=O)c2sc3ccccc3c21)Nc1ccccc1F -6.8%, COc1ccc(-c2cc(-c3ccccc3)nc3c2COc2ccc(Cl)cc2-3)cc1 -0.778%, Cc1ccc(S(=O)(=O)c2nc(-c3cccs3)oc2N2CCCCC2)cc1 1.01%, Cc1cccc(NC(=O)Cn2cc(S(=O)(=O)Cc3ccccc3Cl)c3ccccc32)c1 7.43%, O=C(NC1CC(=O)N(c2ccc(F)cc2)C1)c1cccs1 (stereo not given) -2.97%, COc1ccc(Cl)cc1S(=O)(=O)N1CCC(c2ccncc2)CC1 12.3%, CC(C)CC(NS(=O)(=O)c1ccc2c(c1)oc(=O)n2C)C(=O)NCc1ccccc1Cl (stereo not given) -0.815%, CCc1ccccc1NC(=O)CSc1nnc(-c2ccccc2)c(-c2ccccc2)n1 13.9%, CCCc1nn2c(=O)cc(COC(=O)c3ccc(NC(=O)COc4ccc(F)cc4)cc3)nc2s1 -7.11%, CCOc1ccccc1CNC(=O)c1ccc2c(c1)nc1n2CCC(C)C1 (stereo not given) -0.912%, COc1ccc2c(c1)C=C(C(=O)NCc1cc(Br)ccc1OC)CO2 4.49%, CC(C)Cn1c(-c2ccc(S(=O)(=O)N3CCOCC3)cc2)csc1=Nc1cc(Cl)ccc1Cl -1.77%, O=C(Cc1ccc(Cl)cc1)NCC(c1cccs1)S(=O)(=O)c1ccc(Cl)cc1 (stereo not given) 14.4%, COc1cc(OC)c(NC(=O)c2cnc(N3CCCC3)nc2C)cc1Cl -8.6%, Cc1ccc(C(=O)COC(=O)C(Cc2c[nH]c3ccccc23)NC(=O)c2ccc(Br)cc2)cc1 (stereo not given) -3.65%, Cc1cc(N2CCN(c3cccc(C(F)(F)F)c3)CC2)n2nc(-c3ccccc3)nc2n1 1.74%, CCCNC(=O)c1ccc(Cn2c(SCC(N)=O)nc3ccccc3c2=O)cc1 -24.5%, Cn1c(=O)c(C(=O)O)nn(-c2ccccc2)c1=O 3.23%, Cc1ccc(OCC(=O)Nc2ccc(OCc3cc(=O)n4c(C)csc4n3)cc2)cc1C -2.25%, COc1cc(OC)c(NC(=O)c2c3c(nn2C)-c2ccccc2SC3)cc1Cl 1.84%, COC(=O)c1ccccc1NC(=O)Cn1c(=O)n(-c2cccc(C(F)(F)F)c2)c(=O)c2c(C)c(C)sc21 0.641%, Brc1ccc2c(c1)NC(c1cccnc1)=NC(c1ccccc1)=N2 -10.5%, CCOC(=O)c1cc(-c2ccccc2)n(CCC(=O)Nc2ccccc2CC)c1C -4.44%, COc1ccccc1-c1nnc(C2CCN(C(=O)c3ccc(Cl)cc3)CC2)o1 -3.37%, CCCCN(C)c1nnc(NC(=O)Nc2ccc(Br)c(C)c2)s1 -3.2%, CCOC(=O)Cn1c(=O)n(C2CCCCC2)c2nc(-c3cccc(OC)c3)nc(C(N)=O)c21 -0.638%, Cc1cc(C)c(NC(=O)CCc2c(C)nc3c(c(C)nn3C(C)(C)C)c2C)c(C)c1 4.5%, O=C(NC1CC(=O)N(c2ccc(F)cc2)C1)c1ccc(S(=O)(=O)N2CCCC2)cc1 (stereo not given) -5.5%, Cc1ccc(-c2nnc(Nc3ccc(OCC(N)=O)cc3)c3ccccc23)cc1S(=O)(=O)NCC1CCCO1 (stereo not given) -3.57%, O=C(c1ccc(Br)cc1)N(Cc1cccs1)c1ccc(F)cc1 15.3%, CC1=C(C(=O)OCC2CCCCC2)C(c2c(F)cccc2Cl)CC(=O)N1 (stereo not given) -3.1%, Cc1ccc(OCCSc2nc(C)c(Cc3ccccc3)c(=O)[nH]2)cc1 -0.304%, CCOc1ccc(-c2cc(C)n3nc(C(=O)Nc4ccc(C)c(C)c4)cc3n2)cc1 -15.3%, Cc1ccc2oc3c(c(=O)c2c1)C(c1ccc(O)cc1)N(Cc1ccc2c(c1)OCO2)C3=O (stereo not given) 0.711%, COc1ccc(-c2cc(C(=O)Nc3sc4c(c3C(N)=O)CCCC4)no2)cc1 -12.6%, COc1cccc(-c2cc(C(=O)Nc3ccc(C)cc3)[nH]n2)c1 -37.4%, CCCCN(CC)CCCNC(=O)c1nn(C)c2c1CSc1ccccc1-2 -4.82%, Cc1ccccc1CNC(=O)c1cccc(NC(=O)c2nsc3ccccc23)c1 -48.8%, COc1cc(NC(=O)c2cc3ccc4cccnc4c3[nH]2)cc(OC)c1OC 1.22%, Cc1nnc(NC(=O)CSc2nc3c([nH]c4ccccc43)c(=O)n2-c2cccc(Cl)c2)s1 -7.48%, Cc1ccc2nc(COc3ccccc3NC(=O)Nc3ccc(F)c(Cl)c3)cc(=O)n2c1 -22.2%, COc1ccc(-c2nc(Cn3c(=O)cc(C)c4c(C)nn(-c5ccccc5)c43)c(C)o2)c(OC)c1 -21%, CCOCCCNC(=O)c1ccc2nc(CCc3ccccc3)oc2c1 -46.9%, CCOc1cc(CNC(=O)c2sc3ncnc(N(C)C4CCCCC4)c3c2C)ccc1OC 20.8%, Cc1ccc(C)c(Cn2c(C(=O)O)c(CNCc3cccs3)c3ccccc32)c1 5.44%
